# Results from PubChem BioAssay (NCI).
# The panel holds about 83,000 compounds, 20% with a hit somewhere; the sample as a whole holds those more often.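 Cells were grown in 96-well plates and exposed to the test compound at a single concentration for 48 hours; results are reported as percent growth, with values below 10 considered active.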 A number with no mark means an inactive call. Activity calls are given as the source filed them.
# Key:
# Experiment in all cases: NCI-60 one-dose screen, 48 h (100 = growth as untreated, 0 = no growth, -100 = all killed)
# Conditions in all cases: 10 µM unless noted
# NCI-H23 lung = test system: NCI-H23 lung
# NCI-H322M lung = test system: NCI-H322M lung
# HOP-62 NSCLC = test system: HOP-62 NSCLC
# NCI-H460 lung = test system: NCI-H460 lung
# HOP-92 NSCLC = test system: HOP-92 NSCLC
# NCI-H522 lung = test system: NCI-H522 lung
# A549/ATCC NSCLC = test system: A549/ATCC NSCLC
# 786-0 renal = test system: 786-0 renal
# DU-145 prostate = test system: DU-145 prostate
# MALME-3M melanoma = test system: MALME-3M melanoma
# MDA-MB-231 breast = test system: MDA-MB-231 breast
# SF-268 CNS = test system: SF-268 CNS
# SF-295 CNS = test system: SF-295 CNS
# SF-539 CNS = test system: SF-539 CNS
# UACC-257 melanoma = test system: UACC-257 melanoma
# M14 melanoma = test system: M14 melanoma
# HCT-15 colon = test system: HCT-15 colon
# K-562 leukemia = test system: K-562 leukemia
# RXF 393 renal = test system: RXF 393 renal
SMILES,growth (NCI-H23 lung),growth (NCI-H322M lung),growth (HOP-62 NSCLC),growth (NCI-H460 lung),growth (HOP-92 NSCLC),growth (NCI-H522 lung),growth (A549/ATCC NSCLC),growth (786-0 renal),growth (DU-145 prostate),growth (MALME-3M melanoma),growth (MDA-MB-231 breast),growth (SF-268 CNS),growth (SF-295 CNS),growth (SF-539 CNS),growth (UACC-257 melanoma),growth (M14 melanoma),growth (HCT-15 colon),growth (K-562 leukemia),growth (RXF 393 renal)
Cc1nn(-c2nc3ccccc3[nH]2)c2c1C(c1ccc(OCC(N)=O)cc1)CC(=O)N2 (centres undefined),103%,105%,100%,103%,105%,100%,109%,104%,107%,88.2%,103%,96.4%,69.5%,100%,110%,80%,98%,,
CN1C(=O)N(C)C2(c3ccccc3)n3c(s/c(=C\c4ccccc4)c3=O)=NNC12c1ccccc1 (centres undefined),97.2%,95.3%,101%,91.6%,89.5%,84.3%,89.1%,98.3%,93%,86.9%,85.1%,96.9%,97.3%,93.1%,98.3%,83.4%,89.5%,71.2%,86.8%
O=C(NCc1ccco1)C1CN(c2ccc(Cl)cc2)N(c2ccc(Cl)cc2)C1=O (centres undefined),59.5%,68.2%,48.6%,14.4%,78.1%,39.3%,40.1%,37.6%,70.1%,37.2%,59.1%,50.9%,30.1%,49.4%,69.1%,32.1%,28.4%,17.9%,58.2%
Nc1nc(Nc2cccc(F)c2)nc2ccccc12,38.7%,47.2%,65.7%,31.6%,-2.46% (active),51.5%,46.3%,46.5%,67.9%,57.2%,43.7%,77.3%,,54.3%,12%,22.9%,33.4%,6.62% (active),42%
CCCCN1CCN(c2ccc3nc(-c4ccc5nc(-c6ccc(OC)c(OC)c6)[nH]c5c4)[nH]c3c2)CC1,-66.1% (active),10.1%,-1.2% (active),-35% (active),60.7%,-36.8% (active),28.4%,-85.9% (active),2.42% (active),-62.3% (active),-38.1% (active),20.7%,10.6%,-81.9% (active),-3.47% (active),-52.5% (active),46.1%,-15.5% (active),-98.5% (active)
CCCCN1CCN(c2ccc3nc(-c4ccc5nc(-c6ccc(OCC)cc6)[nH]c5c4)[nH]c3c2)CC1,64.1%,82.4%,46.2%,75.9%,95.9%,68.8%,86.5%,75.3%,68.7%,36%,111%,77.1%,48.7%,67.9%,68.2%,32.7%,16.6%,-29.1% (active),36.9%
CCCCN1CCN(c2ccc3nc(-c4ccc5nc(-c6ccc(C(F)(F)F)cc6)[nH]c5c4)[nH]c3c2)CC1,-85.1% (active),-94.1% (active),-78.5% (active),-79.9% (active),-13.5% (active),-38.2% (active),-71.9% (active),-84.9% (active),-95.5% (active),-74.2% (active),-88.9% (active),-71.8% (active),-84% (active),-92.8% (active),-16.2% (active),-63.5% (active),-79% (active),-65.8% (active),-82% (active)
Cc1cccc2c(=O)c3c(sc12)c(N1CCNCC1)nc1ccccc13,80.4%,74.5%,73.6%,80%,53.7%,82.6%,78.3%,78.1%,67.5%,98.6%,56.3%,76.1%,93.5%,75.8%,96.6%,74%,25.9%,-23% (active),72.2%
COc1ccc2sc3c(NCCCN)nc4ccccc4c3c(=O)c2c1,80.7%,68.9%,57.2%,-73.3% (active),33.9%,18.7%,-44.8% (active),42.3%,-6.46% (active),94.2%,25.3%,57.6%,94.5%,74.1%,95.7%,18.9%,-49% (active),-56.9% (active),49.5%
COc1cc(/C(C#N)=C/c2nc3c(N4CCOCC4)nc(Cl)nc3n2C)cc(OC)c1OC,18.2%,28.8%,25.1%,-3.75% (active),-4.18% (active),15.7%,19.5%,6.45% (active),4.54% (active),34.8%,9.11% (active),17.2%,-15% (active),-23.7% (active),66.2%,10.8%,8.94% (active),4.64% (active),25.7%
COc1ccc(-c2nsc3c2NC(=O)CC3c2ccc3c(c2)OCCO3)cc1 (centres undefined),29%,74.8%,34.8%,6.65% (active),66.1%,-15.2% (active),28.9%,28.3%,5.37% (active),59.9%,,55.4%,0.403% (active),-17% (active),76.2%,19.7%,14.6%,13.3%,0.635% (active)
O=c1oc2ccc(Cl)cc2c(=O)n1-c1ccc(Cl)cc1F,-4.79% (active),4.88% (active),-6.42% (active),3.59% (active),-12.9% (active),-20.9% (active),5.46% (active),5.1% (active),15.3%,-29.9% (active),-17% (active),7.63% (active),-64.2% (active),1.24% (active),-15.1% (active),0.632% (active),1.3% (active),4.6% (active),4.5% (active)
COC(=O)c1c2c(c(C)[n+]([O-])c1C)C(=O)C=C(NCc1ccc(F)c(F)c1)C2=O,-76% (active),-15.7% (active),-11.8% (active),-26.3% (active),-37.9% (active),-53.1% (active),-24.4% (active),-3.8% (active),-99.6% (active),-100% (active),-31.2% (active),-12.2% (active),-99% (active),-95.7% (active),-83% (active),-88.2% (active),-83.3% (active),1.15% (active),-51% (active)
CN(C)CCCNCc1ccc(-c2ccc(F)c(Cl)c2)o1,77.1%,65%,19.2%,-58.4% (active),35.7%,19.5%,-50.5% (active),49.6%,19.7%,-57.7% (active),13.4%,53.3%,-18.3% (active),60.8%,-5.97% (active),-80.9% (active),1.01% (active),-19% (active),16%
O=C1NC(=S)NC(=O)C1=Cc1cn(Cc2cn(Cc3cccc4ccccc34)nn2)c2ccccc12,88%,93.7%,94.9%,89.4%,102%,97.2%,106%,115%,105%,86.5%,87.6%,95.4%,98.4%,96.3%,103%,95%,100%,121%,84.6%
Cc1c(-c2noc(-c3ccc([N+](=O)[O-])cc3)n2)no[n+]1[O-],86%,88.4%,86.1%,103%,85.2%,102%,111%,99.5%,99.9%,99.5%,95.4%,92.6%,99.9%,97.4%,106%,93.8%,93.1%,93.7%,102%
CNCCNc1nc2ccccc2c2c(=O)c3cccc(C)c3sc12,58.2%,40.9%,25.6%,9.45% (active),44%,27.8%,35.7%,57.3%,27.8%,-11.3% (active),-18% (active),53.7%,76%,52.4%,82%,-40.9% (active),-21.3% (active),-52.5% (active),50.8%
